The structures appear in SMILES notation. Screen size: about 310,000 compounds; about 1,000 (0.32%) were called active. Not all results are given here. Results with a measured potency or affinity are listed apart. A number with no mark means an inactive call. No rule for the calls is given here.

The assay is described as follows: PhoP regulon inhibitors, Salmonella typhi PhoP promoter GFP reporter, confirmatory (AID 1850).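 Also: 0% = induced wells with vehicle and 100% = uninduced wells.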 The following applies: fluorescence, 4 h, at 50 µM, stronger effect = higher value.
As for `COc1ccccc1CNC(=O)CCC(=O)N1C[C@H]2C[C@@H](C1)c1cccc(=O)n1C2`, the inhibition – broadly, the change of the read-out against control, counted positive when it falls – was 0.48%. For `CCOCC(=O)Nc1nnc(SCCOC)s1`, the inhibition is -8.99%. As for `O=C(CC(n1cncn1)C(Cl)(Cl)Cl)c1ccc([N+](=O)[O-])cc1` (stereo not given), the figure is -2.18%; as for `CC(=O)NC(CC(=O)c1ccc([N+](=O)[O-])cc1)C(Cl)(Cl)Cl` (stereo not given), -10.7%; as for `O=C(CSC1=NC(=O)C(c2ccccc2)C(=O)N1)Nc1ccccc1[N+](=O)[O-]` (stereo not given), 0.46%.

Turning to `Cc1ccccc1-n1ncc2c1CC(C)(C)CC2NC(=O)C1CCC1` (stereo not given), the inhibition is 6.32%. With `N/C(=N\OS(=O)(=O)c1ccc(Cl)cc1)c1ccncc1`, the inhibition is -3.25%. The result for `N/C(=N\OC(=O)c1ccc(Cl)cc1)c1cccnc1` reads 8.82%. As for `N/C(=N\OC(=O)c1ccccc1)c1cccnc1`, the figure is -1.82%; as for `N/C(=N\OS(=O)(=O)c1ccc2ccccc2c1)c1ccncc1`, 9.71%. For the compound `N/C(=N\OS(=O)(=O)c1ccccc1)c1ccncc1`, the inhibition is 6.44%.

On to `N/C(=N\OC(=O)COc1ccc2ccccc2c1)c1cccnc1`, for which the inhibition is -4.96%. Regarding `O=C(COC(=O)c1ccc([N+](=O)[O-])o1)Nc1cccc(S(=O)(=O)N2CCCCC2)c1`, the inhibition was 9.11%. As for `CC(=O)N(C)c1ccc(NS(=O)(=O)c2cc(Cl)ccc2Cl)cc1`, the figure is -11.6%; as for `CCOC(=O)C1C(=O)C=C(c2cccs2)CC1c1ccccc1C` (stereo not given), -6.96%. As for `CC1CN(C)C(C)CC1OC(=O)C(c1ccccc1)c1ccccc1` (stereo not given), the inhibition is -11.9%. On to `CCCCOc1ccc(C(=O)N2CC(C)OC(C)C2)cc1` (stereo not given), for which the inhibition is -8.56%. In the case of `Cc1ccc(N2OC3C(=O)NC(=O)C3C2c2ccco2)cc1` (stereo not given), the inhibition is -16%.

As for `Cc1ccc(C(C)C)c(OCc2nn(CC(=O)c3ccc(Cl)cc3)c3[n+]2CCCCC3)c1`, the inhibition is -26.5%. Consider `COc1ccc(C(=O)Cn2nc(CNc3ccc(Br)cc3)[n+]3c2CCCCC3)cc1`, for which the inhibition was 1.1%. The result for `O=C(Cn1nc(CNc2ccc(Cl)cc2)[n+]2c1CCCCC2)c1ccccc1` reads -5.48%; that for `COc1ccc(NCc2nn(CC(=O)c3ccc(Br)cc3)c3[n+]2CCCCC3)cc1`, 8.75%. Consider `COC(=O)CNC(c1ccccc1)c1cc(Cl)ccc1NC(=O)c1cccc(Cl)c1` (stereo not given), for which the inhibition is -1.38%.

Turning to `CCCCOc1ccc(Cc2cnc(N)nc2N)cc1`, the inhibition is -18.3%.

As to `COCc1cnc(C)nc1N`, the inhibition was -2.28%. The result for `COc1ccccc1OCc1nc2ccccc2n1C` reads -1.73%; that for `O=C(NNC(=O)C(c1ccccc1)c1ccccc1)c1cccs1`, -3.78%. Take `CN1CCN(c2ccc(NC(=O)c3ccc(-c4ccc(Cl)cc4)o3)cc2)CC1`: the inhibition is 14.7%. Take `CN1CCN(c2ccc(NC(=O)c3ccc(Br)o3)cc2)CC1`: the inhibition was -0.39%. The result for `Cc1ccc(NC(=O)CSc2nnc(CNC(=O)c3ccco3)o2)cc1Cl` reads -4.93%; that for `CCCCC(=O)NNC(=S)NC(=O)C(c1ccccc1)c1ccccc1`, -0.63%.

For `CCCCC(=O)NNC(=S)NC(=O)c1ccc(C)cc1`, the inhibition was 12.1%.

In the case of `CCCCCCCC(=O)NNC(=O)CCC(=O)O`, the inhibition is -4.06%.

Consider `CCCCC(=O)NC(=S)Nc1cccc(NC(=O)CC)c1`, for which the inhibition was -1.01%. Turning to `CCCCCC(=O)NC(=S)NC1C2CC3CC(C2)CC1C3` (stereo not given), the inhibition is 14.6%. As for `CCCCC(=O)NC(=S)NNC(=O)CC#N`, the figure is 15.9%; as for `CCCCCC(=O)NNC(=S)NC(=O)c1ccc([N+](=O)[O-])cc1`, -13%; as for `CCCCC(=O)NC(=S)NNC(=O)CCc1ccccc1`, -4.48%. The result for `O=C(CNc1cccc(S(=O)(=O)N2CCOCC2)c1)N1CCc2ccccc21` reads -12.4%; that for `Cc1cc(-n2c(=S)sc3c(=O)n(-c4ccc(F)cc4)c(SCC(=O)O)nc32)ccc1Cl`, 2.23%. The result for `CN(c1ccccc1)S(=O)(=O)c1ccc(NC(=O)c2ccc(F)cc2)cc1` reads -3.04%. As to `Cc1cc(OCC(=O)Nc2ccc(OCc3ccccc3)cc2)nc(C(C)C)n1`, the inhibition is -4.55%. The result for `O=C(CCn1cnc(-c2ccccc2)c1-c1ccccc1)N/N=C/c1ccccc1O` reads -2.92%; that for `COc1cccc(-c2ccc(SCC(=O)NC3CCCC3)nn2)c1`, -7.47%; that for `CCN1CCN(C(=O)CCS(=O)(=O)c2cc3c(cc2Cl)NC(=O)CO3)CC1`, 12.4%. For `CCn1c(C)cc(/C=C2/SC(=S)N(CC(=O)O)C2=O)c1C`, the inhibition was 6.61%. The result for `O=C(Oc1cccc(NC(=O)c2ccco2)c1)c1cccc(S(=O)(=O)N2CCCCC2)c1` reads 2.38%; that for `CCN(CC)CCn1c(=N)n(CC(=O)c2ccc(Br)s2)c2ccccc21`, 14.1%. As for `N=c1n(CC(=O)c2cccs2)c2ccccc2n1Cc1ccccc1`, the figure is 11.7%. The result for `CCn1c(=N)n(CC(=O)c2ccc(Br)s2)c2ccccc21` reads 11.2%; that for `Cn1c(=N)n(CC(=O)c2ccc(Br)s2)c2ccccc21`, -0.89%. In the case of `CCc1cc(CNC(=O)C2CCC(=O)N(CCc3ccc(OC)cc3)C2)on1` (stereo not given), the inhibition is -3.38%.

Turning to `CCOC(=O)C1=C(c2ccccc2)Nc2ncnn2C1c1ccc(C(=O)O)cc1` (stereo not given), the inhibition is -0.92%. On to `CCOC(=O)C1=C(c2ccccc2)NC(N)=NC1c1ccc(OCc2ccc(Cl)cc2)c(OC)c1` (stereo not given), for which the inhibition is 0.34%. On to `Cc1ccc(SCc2cc(=O)[nH]c(N3CCOCC3)n2)cc1`, for which the inhibition was 4.21%. The result for `C#CCOCCOCCOCCNc1nc(N2CCN(C(=O)CCCCCCCCCCNC(=O)[C@H](CCCCN)n3cc(C)nn3)CC2)nc(N2CCN(C(=O)CCCCCCCCCCNC(=O)[C@H](CCCCN)n3cc(CCCC(=O)O)nn3)CC2)n1` reads -29.8%; that for `C#CCOCCOCCOCCNc1nc(N2CCN(C(=O)CCCCCCCCCCNC(=O)Cn3cc(C[C@@H](C)O)nn3)CC2)nc(N2CCN(C(=O)CCCCCCCCCCNC(=O)[C@H](CCCN=C(N)N)n3cc(C[C@@H](C)CC)nn3)CC2)n1`, 25.7%; that for `C#CCOCCOCCOCCNc1nc(N2CCN(C(=O)CCCCCCCCCCNC(=O)[C@H](CCCCN)n3cc(CCO)nn3)CC2)nc(N2CCN(C(=O)CCCCCCCCCCNC(=O)[C@H](CCCCN)n3cc(CCCC(=O)O)nn3)CC2)n1`, -30.2%. As to `C#CCOCCOCCOCCNc1nc(N2CCN(C(=O)CCCCCCCCCCNC(=O)[C@H](CCCCN)n3cc(CCCC(=O)O)nn3)CC2)nc(N2CCN(C(=O)CCCCCCCCCCNC(=O)[C@H](CCCN=C(N)N)n3cc(C[C@@H](C)CC)nn3)CC2)n1`, the inhibition is 13.7%. As for `C#CCOCCOCCOCCNc1nc(N2CCN(C(=O)CCCCCCCCCCNC(=O)[C@H](CCCCN)n3cc(CCCC(=O)O)nn3)CC2)nc(N2CCN(C(=O)CCCCCCCCCCNC(=O)[C@H](CCCCN)n3cc(CCCC(=O)O)nn3)CC2)n1`, the figure is 0.23%. As to `C#CCOCCOCCOCCNc1nc(N2CCN(C(=O)CCCCCCCCCCNC(=O)[C@H](CCCCN)n3cc(C[C@@H](C)CC)nn3)CC2)nc(N2CCN(C(=O)CCCCCCCCCCNC(=O)[C@@H]([C@H](C)O)n3cc(C)nn3)CC2)n1`, the inhibition was 51.8%. As for `C#CCOCCOCCOCCNc1nc(N2CCN(C(=O)CCCCCCCCCCNC(=O)[C@@H](CCSC)n3cc(CCO)nn3)CC2)nc(N2CCN(C(=O)CCCCCCCCCCNC(=O)[C@H](CCCN=C(N)N)n3cc(C[C@@H](C)CC)nn3)CC2)n1`, the figure is -10.5%. The result for `COc1ccccc1/C=N/NC(=O)c1nnn(-c2nonc2N)c1CSC1=NCCS1` reads -3.46%; that for `COc1cc(/C=C/C(=O)Nc2ccncc2)cc(OC)c1OC`, 9.98%; that for `Cc1nn(-c2ccccc2)c(N2CCCC2)c1/C=N/NC(=O)c1cc(-c2cccs2)nc2ccccc12`, -12.2%. Take `CCOC(=O)C1(CCCc2ccccc2)CCN(C(=O)CCN2CCCCC2=O)CC1`: the inhibition was -9.1%. As for `O=C(c1ccc(COc2ccccc2Cl)o1)N1N=C(C(F)F)CC1(O)C(F)F` (stereo not given), the figure is -0.36%; as for `Cc1ccc(C(O)P(=O)(Oc2ccccc2)Oc2ccccc2)cc1` (stereo not given), -35.5%; as for `COc1ccc(NC(=O)CCN2C(=O)C3CC=C(Cl)CC3C2=O)cc1` (stereo not given), -3.04%. The result for `C#CCOCCOCCOCCNc1nc(N2CCN(C(=O)CCCCCCCCCCNC(=O)[C@@H](CCC(=O)O)n3cc(CCCCCN)nn3)CC2)nc(N2CCN(C(=O)CCCCCCCCCCNC(=O)[C@H](CO)n3cc(CCCCCN)nn3)CC2)n1` reads -6.21%. The result for `C#CCOCCOCCOCCNc1nc(N2CCN(C(=O)CCCCCCCCCCNC(=O)[C@@H](CCC(=O)O)n3cc(CCCCCN)nn3)CC2)nc(N2CCN(C(=O)CCCCCCCCCCNC(=O)[C@H](CO)n3cc(CCCSC)nn3)CC2)n1` reads -11.4%; that for `C#CCOCCOCCOCCNc1nc(N2CCN(C(=O)CCCCCCCCCCNC(=O)Cn3cc(C[C@@H](C)O)nn3)CC2)nc(N2CCN(C(=O)CCCCCCCCCCNC(=O)[C@H](CCCCN)n3cc(C[C@@H](C)CC)nn3)CC2)n1`, 14.8%. For the compound `C#CCOCCOCCOCCNc1nc(N2CCN(C(=O)CCCCCCCCCCNC(=O)[C@H](CO)n3cc(CCCSC)nn3)CC2)nc(N2CCN(C(=O)CCCCCCCCCCNC(=O)[C@H](CCCCN)n3cc(C[C@@H](C)CC)nn3)CC2)n1`, the inhibition is -5.02%. As for `C#CCOCCOCCOCCNc1nc(N2CCN(C(=O)CCCCCCCCCCNC(=O)[C@H](CO)n3cc(CCCSC)nn3)CC2)nc(N2CCN(C(=O)CCCCCCCCCCNC(=O)[C@H](CCCN=C(N)N)n3cc(C[C@@H](C)CC)nn3)CC2)n1`, the inhibition is 25.4%. As for `C#CCOCCOCCOCCNc1nc(N2CCN(C(=O)CCCCCCCCCCNC(=O)[C@@H](CCC(=O)O)n3cc(CCCCCN)nn3)CC2)nc(N2CCN(C(=O)CCCCCCCCCCNC(=O)[C@H](CCCCN)n3cc(C[C@@H](C)CC)nn3)CC2)n1`, the figure is -7.23%.

Source of the values: PubChem BioAssay AID1850 (Southern Research Specialized Biocontainment Screening …, 2009).
